Reference: the supplement of paper PMC6555819

tested on: RARb homodimer (NR concentration 270 nM); assay: PBM binding z-score (relative to random genomic background probes); higher = stronger binding; sequences stand for … in GC…GCGATTGACAGCGTAGAATGAAGG
Method in brief: (§1)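 Antibodies against each partner of ligand-free nuclear receptor dimers (one per run) detected binding on custom Agilent 4×180K protein-binding microarrays after 1 h incubation. The double-stranded probes had 34-nt variable regions carrying direct-repeat seeds, single-nucleotide variants, half-site ablations and random human genomic background sequences. Binding z-scores, from regression-normalized fluorescence, use the random background probes as reference.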

Row | Sequence | PBM binding z-score
1 | CCTACTGGGCCACGTAAGGTCATTGATTCAGTGA | 3.87
2 | ACTAGTAGGTCAGCTGAGGTCACACACAATTCGG | 5.47
3 | CCTAGTTGGTCAAGCTCACACACGCTATAGGTAC | 0.906
4 | CCTTACGGGTCACTCCATGTTATAGCATCGGAGT | 2.87
5 | CCGAGTAGGTTACGAGGAGGCATTCAGTGCGAAT | -0.00242
6 | TGAATGAAGTTAAAGATCAGGGAACGTGGCGTCG | -1
7 | CGTCCAAGGTCAAAGGTCAGGGAAGAGATGACGG | 5.58
8 | CCGAGTAGGTTACGAGGCGGCATTCAGTGCGAAT | 0.155
9 | CAAACTAGGTCACCGTAAGGTCAAAGTCCGCATG | 5.88
10 | ACTAGCAGGTCAAGGGTCACTCAAGATTAGTCCG | 4.9
11 | ACTAGTGGGTCAGCTGAGGTCACACACAATTCGG | 5.07
12 | CCTTACGGGTCACTCAAGGTTATAGCATCGGAGT | 3.55
13 | TCGAGTAGGTTACGGCGGCATTCAGGGATGAAGA | 0.0882
14 | ATATGTAGGTTAGAGTCATTCAGAAAGTAGGGAA | 0.746
15 | CGAACGAGGTCAGAACAGGACAGTGAAGGATGAT | 3.19
16 | CCTACTGGGGCACGAAAGGTCATTGATTCAGTGA | 4.81
17 | CCTACTGGGCCATCAGGTGATTGATATCAACGTT | -0.117

tested on: RARg:RXRa (NR concentration 270 nM, RXRa partner concentration 90 nM); assay: as above
Method in brief: as §1

Row | Sequence | PBM binding z-score
18 | TCGAGTAGGTTACGGGGTCATTCAGGGATGAAGA | 5.96
19 | CCGACTGGGTCAAAGGTTACCATACTCAGTACGA | 5.88
20 | CGTCCAAGGTCAATGTTAGGTCAGTGAAAGCATT | 7.45
21 | CAACCTAGGTCACGAAAGGTCAAAGTCGAATGAC | 7.91
22 | CGTCAAAGTTCACCTAAGGTAACGTAAAGCACGC | 5.95
23 | CCAGACAGGTGAAAGGTCACTCAGTCTGGTACGC | 6.66
24 | TTACCAAGGTGACCTGAGGTCGTTGATCCAACTC | 3.18
25 | CTCGAAAGGTCAGTTGAGGTGAGTATACGGATAA | 6.7
26 | CGTCCAAGGTCAGAGAGGTCATTGAATGCCGAGT | 6.66
27 | TAGCCTAGGTTATGCGGGCCAGTATAGTGTCGGC | -0.108
28 | CCTACTGTGCCATTCAGAGGTCATTGATCATATG | 4.2
29 | CAAACTAGGTCAAAGGTCAAAGTAGAGCCAACCA | 8.91
30 | CCGAGTAGGTTACGTGGGGGCATTCAGTGCGAAT | 2.87
31 | TTACCAAGGTCAGCTGAGGTCGTTGATCCAACTC | 5.52
32 | AGTCAAAATTCACTAGGTAACGTAAGATTCAGCT | 0.434
33 | GCATATAGGTAATTCAAGGTGAAAGTCCGATTGT | 0.546
34 | GATACAGGGTGAGCTAGAGGCCAGAGTATGGAAA | 2.08
35 | CCTAGCAGGCCAATCGGGGTCACTCAAGGCTTGA | 4.43
36 | ACTAGGTGGTCAGCTGAGGTCACACACAATTCGG | 4.04
37 | GCTTACGGGTCAAAGGTTAAAGCATGAATAGAAT | 7.28

Row | Sequence | PBM binding z-score
38 | TCTAGTAGGTCACGGAGGTCACACACGACGGGTA | 7.29
39 | CCTACTGGGCCATTCAGAGGTTATTGATCATATG | 1.1
40 | CCTACTGGGCCACGTAAGGTCATTGATTCAGTGA | 3.33
41 | ACTAGTAGGTCAGCTGAGGTCACACACAATTCGG | 6.45
42 | CCTAGTTGGTCAAGCTCACACACGCTATAGGTAC | 0.632
43 | CCTTACGGGTCACTCCATGTTATAGCATCGGAGT | 4.1
44 | CCGAGTAGGTTACGAGGAGGCATTCAGTGCGAAT | 0.333
45 | TGAATGAAGTTAAAGATCAGGGAACGTGGCGTCG | -0.156
46 | CGTCCAAGGTCAAAGGTCAGGGAAGAGATGACGG | 9.1
47 | CCGAGTAGGTTACGAGGCGGCATTCAGTGCGAAT | 0.238
48 | CAAACTAGGTCACCGTAAGGTCAAAGTCCGCATG | 8.26
49 | ACTAGCAGGTCAAGGGTCACTCAAGATTAGTCCG | 6.89
50 | ACTAGTGGGTCAGCTGAGGTCACACACAATTCGG | 5.77
51 | CCTTACGGGTCACTCAAGGTTATAGCATCGGAGT | 4.9
52 | TCGAGTAGGTTACGGCGGCATTCAGGGATGAAGA | 0.396
53 | ATATGTAGGTTAGAGTCATTCAGAAAGTAGGGAA | 0.752
54 | CGAACGAGGTCAGAACAGGACAGTGAAGGATGAT | 4.63
55 | CCTACTGGGGCACGAAAGGTCATTGATTCAGTGA | 4.75
56 | CCTACTGGGCCATCAGGTGATTGATATCAACGTT | 0.0131
